Values joined by “and” are separate entries in the source; they are usually repeats but may differ in a detail not shown here. Equal entries are not always repeated. More than one record can exist for a structure, and the calls need not agree. Active and inactive are the calls of the source. Rule for the calls: active = hit-call score of the fitted dose curve at least 0.9, where 1 is the maximum; inactive = score below 0.9.

A short description of the assay: ATG_Ets_CIS: Attagene CIS-FACTORIAL HepG2 Assay for human Erythroblast Transformation Specific (ETS) (AID 2282941). As to conditions: HepG2 ETS cis-reporter transcription, actives raise or lower the signal. On the procedure:
ATG_CIS is a cell-based, multiplexed-readout assay that uses HepG2, a human liver cell line, with measurements taken at 24 hours after chemical dosing in a 24-well plate.ATG_Ets_CIS is one of 52 assay component(s) measured or calculated from the ATG_CIS assay. It is designed to make measurements of mRNA induction, a form of inducible reporter, as detected with fluorescence intensity signals by Reverse transcription polymerase chain reaction (RT-PCR) and Capillary electrophoresis technology.Data from the assay component ATG_Ets_CIS was analyzed into 1 assay endpoint. This assay endpoint, ATG_Ets_CIS, was analyzed with bidirectional fitting relative to DMSO as the negative control and baseline of activity. Using a type of inducible reporter, measures of mRNA for gain or loss-of-signal activity can be used to understand the reporter gene at the transcription factor-level as they relate to the gene ETS1. Furthermore, this assay endpoint can be referred to as a primary readout, because this assay has produced multiple assay endpoints where this one serves a reporter gene function. To generalize the intended target to other relatable targets, this assay endpoint is annotated to the dna binding intended target family, where the subfamily is winged helix-turn-helix.
Human liver HepG2 cells are transiently transfected with multiple reporter transcription units (MRTUs) in 6-well plates using FuGene 6 reagent (Roche; 3 ml FuGene/1 mg DNA). The MRTU constructs are regulated by a cis-regulating element (promoter). […] A major difference between the CIS and TRANS system is that in CIS activities of endogenous TFs are measured, whereas the TRANS assay evaluates changes in activities of exogenous, chimeric NR-Gal4 proteins. […] At the end of 24 hour incubation, total RNA was isolated using TriZol reagent (Invitrogen). The isolated RNA is then reverse-transcribed using oligo(dT) primer and Mo-MLV reverse transcriptase (Invitrogen) with DNAse I (Ambion) treatment for 30 min. The one-tenth of the produced cDNA was amplified by PCR using Taq DNA polymerase (Invitrogen) and two reporter sequence-specific primers. The PCR products were fluorescently labeled by primer extension with 6-arboxyfluorescein (6-FAM) 5'-labeled reporter sequence-specific primer (2 min at 95 C, 20 s at 68 C and 10 min at 72 C) and these products were digested with 5U of HpaI (New England Biolabs) for 2h at 37 C. The fragments were purified using Qiaquick PCR columns (Qiagen), analyzed on an ABI 3130xL genetic analyzer (Applied Biosystems) with peak positions identified by using a set of X-rhodamine (ROX)-labeled MapMarker1000 molecular weight standards (BioVentures). The raw capillary electrophoresis data was processed using Attagraph software (Attagene).
On to `COc1ccc(C(C)=O)cc1`, for which the result was inactive.
The same measure, in the same setting: for `C[C@H](CCC(=O)O)[C@H]1CC[C@H]2[C@@H]3CC[C@@H]4C[C@H](O)CC[C@]4(C)[C@H]3CC[C@]12C` the value was “inactive”; for `CCCCCCCCCO`, “inactive”.
Same read-out and setting: the value for `O=S(=O)(O)c1cc(S(=O)(=O)O)c2c(N=Nc3ccccc3)c(O)ccc2c1` was “inactive”.
Still for that read-out and setting: the value for `C=C(C)C(=O)OCCOCCOC(=O)C(=C)C` was “inactive”.
With `CNC(=C[N+](=O)[O-])NCCSCc1ccc(CN(C)C)o1`, the compound was called inactive.
On the same count and under the same terms, for `CN1CCc2cccc3c2[C@H]1Cc1ccc(O)c(O)c1-3` the value was “inactive”.
Turning to `COC(=O)c1cccc(C(=O)OC)c1`, the outcome was inactive.
Still for that read-out and setting: for `CC(=O)C1=C(C)[C@@H]2C[C@@]3(C1)[C@H](C)CC[C@H]3C2(C)C` the value was “inactive”; for `CC1(C)[C@H](C=C(Cl)Cl)[C@H]1C(=O)OCc1cccc(Oc2ccccc2)c1`, “inactive”.
Turning to `CCCCCCCCCCCCN1CCOCC1`, the compound was classed as inactive.
Take `Nc1cc([N+](=O)[O-])ccc1C(=O)O`: the compound was called inactive.
The same measure, in the same setting: the value for `CCCCCCCC1CCCC1=O` (stereo not given) was “inactive”.
Still for that read-out and setting: the value for `COc1ccccc1O` was “inactive”; that for `Nc1ccc(O)c(N)c1` was “inactive”.
On the same count and under the same terms, the value for `CCCC[N+](C)(CCCC)CCCC` was “inactive”.
Turning to `CC(=O)OC(C)(C)C1CC=C(C)CC1` (stereo not given), the call was inactive.
On to `CC(=O)CCC=C(C)CCC=C(C)C`, for which the outcome was inactive.
Still for that read-out and setting: for `CCCc1ccc(N)cc1` the value was “inactive”.
Same read-out and setting: for `CC(C)CCCC(C)(C)O` the value was “inactive”.
On to `C#C[C@]1(O)CC[C@H]2[C@@H]3CCc4cc(O)ccc4[C@H]3CC[C@@]21C`, for which the result was inactive and the half-maximal activity concentration (AC50) is 100 µM (active).
Consider `CC1=CC(O)CC(C)(C)C1` (stereo not given), for which the compound was called inactive.
The same measure, in the same setting: the value for `CCC(=O)OC/C=C(\C)CCC=C(C)C` was “inactive”.
The same measure, in the same setting: for `C=C(C)C(N)=O` the value was “inactive”; for `CC(C)(O)C(=O)c1ccc(OCCO)cc1`, “inactive”.
Still for that read-out and setting: the value for `CCCCCCCCSCc1cc(C)c(O)c(CSCCCCCCCC)c1` was “inactive”; that for `CCOC(=O)CC(C)C` was “inactive”; that for `CCC(C)COC(=O)CC(C)C` (stereo not given) was “inactive”.
In the case of `c1ccc(Sc2ccccc2)cc1`, the result was inactive.
`CC(=O)CCc1ccc(O)cc1`: the outcome was inactive.
On the same count and under the same terms, the value for `CCOC(=O)C=Cc1ccccc1` was “inactive”.
Still for that read-out and setting: for `CCCO` the value was “inactive”; for `CC1=CCC(C(C)C)=CC1`, “inactive”.
For `O=C(c1ccc(OCCN2CCCCC2)cc1)c1c(-c2ccc(O)cc2)sc2cc(O)ccc12`, the result was inactive; the AC50 was 13.6 µM (active) and 17 µM (active).
For the compound `Cc1cccc(C)c1`, the outcome was inactive.
On the same count and under the same terms, for `NC(=O)c1cnccn1` the value was “inactive”; for `O=S(=O)(O)CCCN1CCOCC1`, “inactive”.
`N#CCCNCCC#N`: the call was inactive.

Broadly, the AC50 is the midpoint of the concentration-response curve, whichever way the signal moves.
